In PubChem BioAssay (NCI):
This is part of a sample that, as a whole, favours compounds with a hit. Of some 83,000 tested, about 20% had one in any assay.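 Assay: single dose, 48 h. Readout: percent growth (0 = no net growth; negative = cell death). Active: <10.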 Unmarked numbers belong to inactive results. Active and inactive are the calls of the source.

These compounds were tested on MDA-MB-468 breast (assay: NCI-60 one-dose screen, 48 h (100 = growth as untreated, 0 = no growth, -100 = all killed)). Conditions: 10 µM unless noted.

Question: For `c1ccc(-n2nnnc2-c2cccc3ccccc23)cc1`, which growth is on record?
Answer: Its growth is -22.5% (active).

Question: How did the growth turn out when `O=C(O)CC1=CCCCC1` was run?
Answer: The growth was 102%.

Question: `NCCCNc1nc2ccccc2c2c(=O)c3cc(Cl)ccc3sc12` was tested. Which growth did it give?
Answer: Its growth is -19.1% (active).

Question: With `Nc1nc(=O)n([C@H]2CC=C(CO)O2)cc1F` as the compound, how does the growth read?
Answer: The growth was 106%.

Question: With `O=C(c1ccc(Cl)cc1)N1CCN(c2ccnc3cc(Cl)ccc23)CC1` as the compound, how does the growth read?
Answer: The growth was 72.7%.

Question: `CCOC(=O)c1cc(C)[nH]c(=O)c1C#N` was tested. Which growth did it give?
Answer: Its growth is 97.3%.

Question: For `O=C(Oc1ccc(CO[N+](=O)[O-])cc1)c1ccccc1`, which growth is on record?
Answer: Its growth is -67.7% (active).

Question: `Cn1ccnc1C(=O)/C=C/c1ccc(CNC(=O)c2ccc(F)cc2)cc1` was tested. Which growth did it give?
Answer: The growth was -29.1% (active).

Question: For `O=C(CN1CCN(c2ccccc2)CC1)N1CCN(c2nnc(-c3ccc(Cl)cc3)c(-c3ccc(Cl)cc3)n2)CC1`, which growth is on record?
Answer: The growth was 78.7%.

Question: `O=C(/C=C/C12c3ccccc3C(c3ccccc31)C1C(=O)N(c3ccccc3)C(=O)C12)c1ccccc1` (stereo not given) was tested. Which growth did it give?
Answer: Its growth is 1.31% (active).

Question: `Cn1cc(-c2cc(N)n3nc(-c4cn(C)c5ccccc45)cc3n2)c2ccccc21` was tested. Which growth did it give?
Answer: The growth was 75%.

Question: For `c1ccc(C(c2nc3ncncc3[nH]2)N2CSc3nc4ccccc4n3C2)cc1` (stereo not given), which growth is on record?
Answer: Its growth is 94.8%.

Question: `COc1ccc(-c2nc3sc(C4CC4)nn3c2/C=C2/C(=O)Nc3ccc(OC)cc32)cc1` was tested. Which growth did it give?
Answer: The growth was 23.3%.

Question: `O=C1C(N2CCN(c3ccccc3)CC2)=C(Cl)C(=O)c2ncccc21` was tested. Which growth did it give?
Answer: Its growth is -62.8% (active).

Question: How did the growth turn out when `COc1ccc2nc3cc(Cl)ccc3c(NC(=O)CSc3ccc(Cl)cc3)c2c1` was run?
Answer: Its growth is -81.7% (active).

Question: Which growth does the source give for `C=C1C(=O)O[C@H]2[C@H]1CC/C(COC(=O)NCc1ccc(OC)c(OC)c1)=C\CC[C@@]1(C)O[C@@H]21` here?
Answer: Its growth is 24.3%.

Question: `Nc1c(C(=O)c2ccccc2)sc2nc(-c3cccs3)ccc12` was tested. Which growth did it give?
Answer: The growth was 3.08% (active).

Question: `CC(CN1CCN(CC(C)Nc2ccnc3cc(Cl)ccc23)CC1)Nc1ccnc2cc(Cl)ccc12` (stereo not given) was tested. Which growth did it give?
Answer: Its growth is -62.8% (active).

Question: With `CN1CCN(c2nc(-c3ccncc3)nc3sc4c(c23)CCCCCC4)CC1` as the compound, how does the growth read?
Answer: Its growth is 62.7%.

Question: How did the growth turn out when `CCc1ccc(CNCC(O)c2ccccc2)cc1` (stereo not given) was run?
Answer: The growth was -1.1% (active).

Question: How did the growth turn out when `COc1cccc(-c2nc3sccn3c2-c2ccnc(NCCNS(=O)(=O)c3ccc(C(F)(F)F)cc3)c2)c1` was run?
Answer: The growth was 41.7%.

Question: Which growth does the source give for `O=C1CCCc2nc3sc4c(=O)n(-c5ccccc5Cl)nnc4c3cc21` here?
Answer: The growth was 85.9%.

Question: Which growth does the source give for `CC1=NN(c2ccccc2)C(=O)/C1=C\N1CC(=O)NC1=S` here?
Answer: Its growth is 101%.

Question: `C/C(=N\Nc1cc(C)c2cc(C)ccc2n1)c1ccccn1` was tested. Which growth did it give?
Answer: The growth was -69% (active).

Question: With `COc1ccc(Cc2cc(-c3ccccc3C)n[nH]c2=O)cc1` as the compound, how does the growth read?
Answer: Its growth is 91.1%.

Question: Which growth does the source give for `COc1ccc2c(c1)nnc1c3cccnc3[nH]c21` here?
Answer: The growth was -92.6% (active).

Question: With `Cc1ccc(C)c2c1sc1nc3n[nH]c(N)c3c(=N)n12` as the compound, how does the growth read?
Answer: The growth was 97.1%.

Question: For `COc1ccc2oc(=O)cc(-c3nc4ccc(N)cc4[nH]3)c2c1`, which growth is on record?
Answer: Its growth is 83.9%.

Question: Which growth does the source give for `CC(C)(O)c1cncc(-c2ccc3ncc(C#N)c(N4CCc5cc(F)c(Cl)cc54)c3c2)c1` here?
Answer: The growth was 10.2%.

Question: Which growth does the source give for `CCOC(=O)C(=O)Nc1ccc2c(ccn2C(=O)c2cccc(F)c2)c1` here?
Answer: The growth was 89.5%.

Question: For `O=C(c1c[nH]c2ccccc12)c1n[nH]c(=S)n1-c1ccc([N+](=O)[O-])cc1`, which growth is on record?
Answer: The growth was 106%.

Question: How did the growth turn out when `O=C(Nc1ccc(C(=O)Nc2ccc(C3=NCCCN3)cc2)cc1)Nc1ccc(C2=NCCCN2)cc1` was run?
Answer: Its growth is 66.6%.

Question: With `CCn1cc(C(=O)O)c(=O)c2cc(F)c(N3CCN(CC(=O)Nc4ccc(S(=O)(=O)Nc5nccc(C)n5)cc4)C(C)C3)c(F)c21` (stereo not given) as the compound, how does the growth read?
Answer: The growth was 96.4%.

Question: With `C=CCn1c(SCC(=O)Nc2ccc(/C(C)=N/O)cc2)nnc1-c1cc(-c2ccc(S(N)(=O)=O)cc2)nc2ccccc12` as the compound, how does the growth read?
Answer: The growth was 57%.

Question: Which growth does the source give for `COC(=O)c1c2c(c(C)[n+]([O-])c1C)C(=O)C(NCc1cccc(Cl)c1)=CC2=O` here?
Answer: Its growth is -26.3% (active).

Question: With `CCOC(=S)SCc1ccc(Cl)cc1` as the compound, how does the growth read?
Answer: Its growth is 106%.

Question: For `CCOC(=O)COc1c(C)cc(SSc2cc(C)c(OCC(=O)OCC)c(C)c2)cc1C`, which growth is on record?
Answer: The growth was 109%.

Question: With `CSc1nc2ccc(C)cc2cc1/C=C1/C=C(c2ccccc2)NC1=O` as the compound, how does the growth read?
Answer: The growth was 49.1%.

Question: With `Cc1ccn2cc(Cc3cc(=O)oc4c3ccc3ccccc34)c(=O)nc2c1` as the compound, how does the growth read?
Answer: Its growth is 117%.

Question: For `NCCCNc1nc2ccccc2c2c(=O)c3cc(OC(F)(F)F)ccc3sc12`, which growth is on record?
Answer: Its growth is -69.8% (active).
